# Results from PubChem BioAssay (NCI).
# This is part of a sample that, as a whole, favours compounds with a hit. Of some 83,000 tested, about 20% had one in any assay.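 Note: values are percent growth. 100 is the growth of untreated cells, values between 100 and 0 indicate rising inhibition; between -100 and 0 indicates cell death.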 Activity calls are given as the source filed them.
# System: SK-MEL-28 melanoma
# Test: NCI-60 one-dose screen, 48 h (100 = growth as untreated, 0 = no growth, -100 = all killed)
# Conditions: 10 µM unless noted
# Description: Growth inhibition of the SK-MEL-28 human tumor cell line is measured as a screen for anti-cancer activity. Cells are grown in 96 well plates and exposed to the test compound for 48 hours. Compounds are tested at a single concentration, which is 10^-5 M for most compounds. The reported endpoint is percent growth (GI% or GIPRCNT), where numbers from 0 - 100% represent growth inhibition, and numbers from -100% - 0 represent cell death. For example, a value of 40 represents 60% growth inhibition. A value of 0 means no net growth occurred over the course of the experiment. A value of -40 indicates 40% of cells at the beginning of the experiment died by the end of the experiment. A value of -100 means all cells are dead at the end of the experiment.
# NCI-60 Human Tumor Cell Lines Screen was performed using the standard one-dose NCI protocol, which is described in more detail at https://dtp.cancer.gov/discovery_development/nci-60/default.htm.
# Compounds with GIPRCNT values below 10 were considered active. Activity score was based on GIPRCNT using the following formula: […]
# Score is 0 for GIPRCNT values of 100 or above, 50 for GIPRCNT values of 0, and 100 for GIPRCNT values of -100.
row,Compound,growth
1,Nc1nonc1-c1nc2ccccc2n1CC(=O)Nc1ccc2c(c1)COC2=O,93.1% (inactive)
2,NC(N)=NC(N)=NCCCc1ccccc1,97% [100 µM] (inactive)
3,O=C(Cn1ccnc1)NC(c1ccccc1)c1ccccc1,98.2% (inactive)
4,OC(c1cc(C(F)(F)F)nc2c(C(F)(F)F)cccc12)C1CCCCN1 (stereo not given),72.1% (inactive)
5,CC(=O)Oc1c(C)c(OC(C)=O)c2c(c1C(C)=O)OC1CC(=O)C(C(C)=O)=C(O)C21C (stereo not given),119% (inactive)
6,C=C(C[C@](O)(C(=O)/C=C/c1ccc(Cl)cc1)C(=O)OC)c1ccccc1,95.4% (inactive)
7,O=C1/C(=C/c2ccc([N+](=O)[O-])o2)Oc2ccc(Br)cc21,70.8% (inactive)
8,CC/C(=C\c1ccc(N(C)C)cc1)c1ccncc1,65.4% (inactive)
9,CN(C)c1nc(-c2ccco2)n2nc(-c3ccco3)cc2n1,119% (inactive)
10,C=C(C[C@@](O)(C(=O)Oc1ccccc1)C(=O)C1CCCCC1)c1ccccc1,98% (inactive)
11,CC[C@]1(O)CC2CN(CCc3c([nH]c4ccccc34)[C@@](C(=O)OC)(c3cc4c(cc3OC)N(C)[C@H]3[C@@](O)(C(=O)OC)[C@H](OC(C)=O)[C@]5(CC)C=CCN6CC[C@]43[C@@H]65)C2)C1 (stereo not given in full),68.1% (inactive)
12,CC(C)C/C(=N\NC(=O)c1ccncc1)c1cc(Cl)ccc1O,40.5% (inactive)
13,COc1ccc(C2=NN(C(=O)c3cc(OC)c(OC)c(OC)c3)C(c3ccc(C#N)cc3)C2)cc1OC (stereo not given),65.3% (inactive)
14,CC[N+](C)(CC)CCCC(C)Nc1ccnc2cc(Cl)ccc12 (stereo not given),117% (inactive)
15,O=C(C(=O)N1CCCCC1)c1ccc(OC2OC(CO)C(O)C(O)C2O)cc1 (stereo not given),104% (inactive)
16,CCC(O)C(C)(C)C (stereo not given),121% (inactive)
17,COc1cc2c(-c3nc4cc(Cl)c(F)cc4s3)cc(=O)oc2c(C)c1OC,-28.6% (active)
18,CCN(CC)CCCCNc1c2ccccc2[n+](C)c2c1[nH]c1ccccc12,-90.4% (active)
19,CCOC(=O)c1ccccc1OC(=O)NNc1ccccc1,93.6% (inactive)
20,CN(C)c1ccc(/C=C\c2ccnc3ccccc23)cc1,88.7% (inactive)

row,Compound,growth
1,O=c1cc(-c2cccnc2)oc2c1ccc1ccccc12,69.3% (inactive)
2,Cn1cc(-c2csc(-c3cn(C)c4ncccc34)n2)c2cc(F)cnc21,83.8% (inactive)
3,O=C(Nc1ccc(OCc2nnc(-c3ccccc3)o2)c(F)c1)Nc1ccc(Cl)c(C(F)(F)F)c1,49.2% (inactive)
4,O=C(Nc1nc2ccccc2s1)c1cc(-c2ccc(F)cc2)n2nc(-c3ccccc3)cc2n1,85.4% (inactive)
5,COc1ccc(C(=O)/C=C/c2c(Cl)nc3c(c(C)nn3-c3ccccc3)c2-c2ccc(Br)cc2)cc1,106% (inactive)
6,COC(=O)CCC1=C(CC(=O)OC)C(C)=N/C1=C\c1[nH]c(-c2ccc[nH]2)cc1OC,56.9% (inactive)
7,Oc1ccccc1/C=N\Nc1ccccc1,102% (inactive)
8,O=C(Nc1ccncc1)C(=O)c1cn(S(=O)(=O)c2cccc(F)c2)c2ccccc12,55.5% (inactive)
9,O=C(/C=C/c1ccc(Cl)cc1)c1ccccc1,113% (inactive)
10,O=C1C2C3C=CC(O3)C2C(=O)N1Nc1ccccc1 (stereo not given),105% (inactive)
11,COc1ccc2[nH]cc(/C=C3/C(=O)Nc4ccc(F)cc43)c2c1,96.2% (inactive)
12,COc1ccc(COC(C)=O)cc1,113% (inactive)
13,NS(=O)(=O)c1ccc(NC2=C(Cl)C(=O)c3ccccc3C2=O)cc1,124% (inactive)
14,CC1=NN(c2ccccc2Cl)C(=O)/C1=C\c1cn(S(=O)(=O)c2ccc(C)cc2)c2ccccc12,125% (inactive)
15,Nc1nc(Cl)c2[nH]cnc2n1,113% (inactive)
16,COc1cc(C2NC(c3ccc(Cl)cc3)C(C)/C(=N/NC(N)=S)C2C)cc(OC)c1OC (stereo not given),108% (inactive)
17,O=C(Nc1cccc([N+](=O)[O-])c1)c1cccc(C(=O)Nc2cccc([N+](=O)[O-])c2)c1,77.2% (inactive)
18,S=C(c1ccccc1)N1CCN(c2cccc(Cl)c2)CC1,121% (inactive)
19,O=C(Nc1ccc(C2=NCCCN2)cc1)Nc1ccc(C2=NCCCN2)cc1,86.9% (inactive)
20,C[C@@H]1CC[C@H]2[C@@H](C)C(O)O[C@@H]3O[C@]4(C)CC[C@@H]1[C@]32OO4 (stereo not given in full),78% (inactive)
